Compound activity deposited in PubChem by several laboratories.
BJeLR lethal = kills HRASV12-expressing BJeLR cells | actives 0.17% (n = 300,000) | inhibition, % (no concentration beside the values) | BJeLR (HRASV12) viability, CellTiter-Glo ATP luminescence, 48 h; in the data active means inhibition above about 50%; inconclusive means no clear call, values can overlap the other calls
RecA splice inh = blocks M. tuberculosis RecA intein splicing. cell-free RecA intein splicing, fluorescence. inhibition, % (test concentration not listed). actives 0.75% (n = 290,000); in the data active means inhibition above about 30%; inconclusive means no clear call, values can overlap the other calls
Target sequence (P9WHJ3 whole entry, looked up, canonical isoform): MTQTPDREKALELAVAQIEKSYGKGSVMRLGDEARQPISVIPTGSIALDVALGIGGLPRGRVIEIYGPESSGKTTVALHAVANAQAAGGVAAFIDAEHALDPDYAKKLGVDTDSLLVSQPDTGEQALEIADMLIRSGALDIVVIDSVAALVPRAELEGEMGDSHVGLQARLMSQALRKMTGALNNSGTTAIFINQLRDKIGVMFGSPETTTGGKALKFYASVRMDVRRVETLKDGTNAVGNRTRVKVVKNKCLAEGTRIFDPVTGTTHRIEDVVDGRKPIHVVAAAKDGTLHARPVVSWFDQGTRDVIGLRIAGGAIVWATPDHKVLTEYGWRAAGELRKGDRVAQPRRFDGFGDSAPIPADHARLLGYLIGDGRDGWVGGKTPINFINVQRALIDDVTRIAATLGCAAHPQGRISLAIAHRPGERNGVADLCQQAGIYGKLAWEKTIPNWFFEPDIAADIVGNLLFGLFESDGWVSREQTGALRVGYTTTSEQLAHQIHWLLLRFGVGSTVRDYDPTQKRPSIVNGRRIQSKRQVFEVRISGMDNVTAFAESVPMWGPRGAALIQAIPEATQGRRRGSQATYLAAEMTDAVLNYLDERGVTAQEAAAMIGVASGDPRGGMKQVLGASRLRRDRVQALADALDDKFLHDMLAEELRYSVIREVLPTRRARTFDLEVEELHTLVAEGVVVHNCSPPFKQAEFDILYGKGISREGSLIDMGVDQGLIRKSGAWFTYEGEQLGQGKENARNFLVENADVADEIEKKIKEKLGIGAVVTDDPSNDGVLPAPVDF
PrP 5UTR inh = suppresses PrP 5' UTR mRNA reporter expression; cell-based PrP 5' UTR mRNA reporter, plate reader; inhibition, % (no concentration beside the values); actives 0.35% (n = 340,000); in the data active means inhibition above about 52%
UGM FP inh = Mtb UDP-galactopyranose mutase inhibition | P9WIQ1 | purified UGM, fluorescence polarization probe displacement | inhibition, % at 10 µM | actives 0.06% (n = 320,000) | AID 504406; in the data active means inhibition above about 10%, passing the limit was not always enough; inconclusive means no clear call, values can overlap the other calls
Rv3671c inh = inhibitors of M. tuberculosis serine protease Rv3671c | P9WHR9 | inhibition, % at 5.96 µM | actives 0.048% (n = 320,000) | AID 2606; in the data active means inhibition above about 38%;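 further: extracellular domain of Rv3671c used as enzyme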
FadD28 FP inh = blocks FadD28 binding to the bisubstrate probe. fluorescence polarization. inhibition, % at 12.5 µM. actives 0.22% (n = 360,000); in the data active means inhibition above about 8.5%, passing the limit was not always enough; inconclusive means no clear call, values can overlap the other calls
PrP 5UTR single = prion 5' UTR mRNA inhibition, cherry-pick retest. inhibition, % at 2.5 µM. cell-based prion protein 5' UTR reporter, plate reader. actives 48% (n = 1,100). shares compounds with PrP 5UTR inh; in the data active means inhibition above about 54%; inconclusive means no clear call, values can overlap the other calls
DNA intercalat = intercalates into DNA, flagged in counter-screen. shares compounds with UGM FP inh. acridine orange-DNA binding, fluorescence polarization. AC50, µM. actives 60% (n = 35). AID 463198;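 active means fitted AC50 no greater than ten times the top concentration tested, cut at about 17 µM in these data; inconclusive means flat fit with 30 to 70% signal change, or an unreliable fit; inactive means AC50 beyond ten times the top concentration tested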
Each line names hits and unclear results; the compound was inactive in the other large screens (follow-up assays come after a bar, where shown). Sampled rows, rich in hits. Any-hit rate of the full collection: about 1.3%.

COc1ccc(CN2CCN(C(=O)c3ccco3)CC2)c(OC)c1OC	none (no result: PrP 5UTR inh)
C[C@@H]1O[C@@H](O[C@@H]2C=C3CCC4C(CC[C@]5(C)[C@@H](c6ccc(=O)oc6)CC[C@]45O)[C@@]3(C)CC2)[C@H](O)[C@H](O)[C@H]1O (some centres not stated)	PrP 5UTR inh 94 (no result: BJeLR lethal, RecA splice inh) | PrP 5UTR single 94
O=C(CCCN1C(=O)c2cccc3cccc(c23)C1=O)N1CCN(c2ccccc2)CC1	none | DNA intercalat inactive
CC(C)(C)c1ccc(-c2noc(CCC(=O)Nc3cccnc3)n2)cc1	PrP 5UTR inh 65 | PrP 5UTR single inactive
c1ccc(-c2noc(-c3ccc4ccccc4c3)n2)nc1	PrP 5UTR inh 89 | PrP 5UTR single 87
CC(=O)Oc1ccc(C2C3=C(CC(C)(C)CC3=O)Nc3cc4c(cc32)OCCO4)cc1 (configuration not stated)	none
CCOc1ccccc1C1C2=C(COC2=O)Nc2cc3c(cc21)OCO3 (configuration not stated)	PrP 5UTR inh 64 | PrP 5UTR single 82
CCOC(=O)CN1C(=O)S/C(=C\c2ccc(-c3cccc(C(=O)O)c3C)o2)C1=O	none (no result: PrP 5UTR inh)
O=C(CSc1cn(CCNC(=O)c2ccc3ccccc3c2)c2ccccc12)NCc1ccco1	PrP 5UTR inh 58 | PrP 5UTR single inactive
O=[N+]([O-])c1cc(/C=N\Nc2nc(-c3ccccc3)cs2)ccc1O	none
COc1ccccc1C(=O)Nc1nc2ccccc2[nH]1	BJeLR lethal 109, PrP 5UTR inh 92 | PrP 5UTR single 93
O=c1[nH]c2cc([N+](=O)[O-])ccc2c2ccccc12	none (no result: BJeLR lethal, RecA splice inh, UGM FP inh, Rv3671c inh)
O=C(NC1CCCc2ccccc21)c1cn2ccccc2n1 (configuration not stated)	none
O=S(=O)(Cc1cc(-c2ccccc2)no1)c1ccccc1	PrP 5UTR inh 51 | PrP 5UTR single inactive
Cc1ccc(-c2nnc(SCC(=O)Nc3ccccc3F)o2)cc1	BJeLR lethal 56, PrP 5UTR inh 89 | PrP 5UTR single 88
COc1ccc(CCNC2=CC(=O)CCC2)cc1OC	none (no result: BJeLR lethal, RecA splice inh, PrP 5UTR inh, UGM FP inh, Rv3671c inh)
CCOc1ccc(-c2nnc(NC(=O)Cc3cc(OC)c(OC)c(OC)c3)o2)cc1	none
O=C(CCl)Nc1ccccc1Sc1ccccc1	none (no result: RecA splice inh)
O=C(NCc1ccc2c(c1)OCO2)C1CCCN(S(=O)(=O)c2cccc3cccnc23)C1 (configuration not stated)	PrP 5UTR inh 78 | PrP 5UTR single inconclusive
Cn1c(=O)cc(SCC(=O)NCc2ccco2)c2ccccc21	none
CCCNC(=O)C1(C)CCN(C(=O)c2ccc(C)c(F)c2)C1 (configuration not stated)	none (no result: BJeLR lethal, RecA splice inh, PrP 5UTR inh, UGM FP inh, Rv3671c inh)
COC(=O)CCC(=O)NC(=S)Nc1sc(C)c(C)c1C(N)=O	PrP 5UTR inh 67 | PrP 5UTR single 86
C[C@H](CO)N1C[C@H](C)[C@@H](CN(C)S(C)(=O)=O)Oc2ccc(NS(=O)(=O)c3cn(C)cn3)cc2C1=O	PrP 5UTR inh 90 (no result: BJeLR lethal, RecA splice inh, UGM FP inh) | PrP 5UTR single inactive
CCOC(=O)N/N=C/c1c(C)nn(-c2ccccc2Cl)c1Cl	none
CC(NC(=O)/C(C#N)=C/c1ccco1)c1ccccc1 (configuration not stated)	none
COc1ccc(-c2cc(CS(=O)(=O)c3ccccc3)on2)cc1	none
C(=N\Nc1ccc2ccccc2n1)/c1ccc2c(c1)OCCO2	PrP 5UTR inh 83 | PrP 5UTR single 69
N#CC1(Nc2ccc(-c3ccc(NC4(C#N)CCCC4)cc3)cc2)CCCC1	none (no result: BJeLR lethal, RecA splice inh, UGM FP inh, Rv3671c inh)
CC1=CCC[C@@H]2[C@]3(CC/C(=C/CO)CO)CO[C@@]2(C1)[C@@H](O)C[C@H]3C	none (no result: BJeLR lethal, RecA splice inh, PrP 5UTR inh, UGM FP inh, Rv3671c inh)
CCc1nc2ccc(C(=O)NCc3cccs3)cn2c1N(CC)Cc1cccc(Br)c1	none (no result: BJeLR lethal, RecA splice inh, PrP 5UTR inh, UGM FP inh, Rv3671c inh)
Cc1cc(NC(=O)CSc2nnc(-c3ccco3)n2C)no1	PrP 5UTR inh 88 (no result: BJeLR lethal, RecA splice inh) | PrP 5UTR single inactive
O=C(CSc1nnc(-c2ccccc2)o1)Nc1ccccc1F	PrP 5UTR inh 60 | PrP 5UTR single 59
COc1ccc2ccccc2c1C(O)c1nccn1C (configuration not stated)	UGM FP inh 39 | DNA intercalat inactive
COc1ccc(C(=O)c2ccc(CC(=O)O)s2)cc1	none
COc1ccc(-c2nc(NC(=O)CCNC(=O)c3ccco3)sc2C)cc1	none
O=C(/C=C\Nc1ccc2c(c1)OCO2)c1ccccn1	PrP 5UTR inh 80 | PrP 5UTR single 78
CCc1nc2c(OCc3ccccc3C(=O)OC)cccn2c1N(C)C(=O)c1cccc(OC)c1	none (no result: BJeLR lethal, RecA splice inh, PrP 5UTR inh, UGM FP inh, Rv3671c inh)
Cc1nc2ccccn2c1C(=O)NC1CCCc2ccccc21 (configuration not stated)	PrP 5UTR inh 60 | PrP 5UTR single inconclusive
Cc1ccnc(NC(=O)c2cc3ccccc3o2)c1	PrP 5UTR inh 58 | PrP 5UTR single inconclusive
Cc1ccc(C(=O)Oc2ccc(C(=O)COC(=O)C3CC(=O)N(Cc4ccco4)C3)cc2)cc1 (configuration not stated)	none
Cn1cccc1/C=C1\SC(=Nc2ccc(O)cc2)NC1=O	BJeLR lethal 62, PrP 5UTR inh 69 | PrP 5UTR single 82
COCCn1c(C)cc(C(=O)CSc2nnc(C)s2)c1C	PrP 5UTR inh 57 | PrP 5UTR single 72
COc1ccc(C(=O)Nc2nc3ccccc3[nH]2)cc1	none
COc1ccc2c3c(cccc13)C(=O)CC2	UGM FP inh 79, FadD28 FP inh 47 (no result: Rv3671c inh) | DNA intercalat inactive
O=C(CN1C(=O)c2ccccc2S1(=O)=O)c1ccc2c(c1)OCCCO2	PrP 5UTR inh 95 | PrP 5UTR single 97
COc1ccc(Cl)cc1C(=O)CSc1nnnn1C1CCCC1	none (no result: BJeLR lethal, RecA splice inh)
CCS(=O)(=O)c1ncc(Cl)c(C(=O)Nc2ccccc2OC)n1	none
CC1CN(S(=O)(=O)c2cccc(C(=O)Nc3ccc4c(c3)CCC4)c2)CC(C)O1 (configuration not stated)	none
C[C@@H]1O[C@@H](O[C@@H]2C=C3CC[C@@H]4C(CC[C@]5(C)[C@@H](c6ccc(=O)oc6)CC[C@]45O)[C@@]3(C)CC2)[C@H](O)[C@H](O)[C@H]1O (some centres not stated)	PrP 5UTR inh 94 (no result: BJeLR lethal, RecA splice inh) | PrP 5UTR single 90
O=C(O)Cc1sc(Nc2ccccc2)nc1-c1ccc(Cl)cc1	PrP 5UTR inh 57 | PrP 5UTR single inactive
